# The list is not random: actives were taken first. Their share in the collection is about 17%.
# S2 tox – viability counter-screen for ATXN expression inhibitors; AID 651635; 400,000 compounds, 0.49% hits; S2 cells (HEK-293 line with an ATXN2-luciferase reporter) viability, CellTiter-Fluor protease fluorescence, 24 h; Potency, µM (titrated, usually from 56.7 µM), most hits filed as cytotoxic; further: nearly all actives have a fitted effect of over 40% in size
# DT40 TDP1 no CPT – qHTS for Inhibitors of human tyrosyl-DNA phosphodiesterase 1 (TDP1): qHTS in cells in absence of CPT; DT40 Tdp1-/- hTDP1 cells, no CPT, ATP luminescence, 48 h; Potency, µM (doses to about 46.2 µM), without a hit: top-dose activity change, negative = growth inhibition, actives largely listed as inhibitors; 420,000 compounds, 15% hits; further: on the % scale 0 is the no-effect control and ±100 the full control effect; nearly all actives have a fitted effect of over 55% in size
#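 Cells were dispensed at 400 per well, compounds added by pin tool, plates incubated ≥48 hr at 37 °C, then CellTiter-Glo added for 30 min at room temperature before luminescence reading. Line: DT40 Tdp1-/- complemented with hTDP1; camptothecin omitted.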
# ATXN2 expr inh – reduces ATXN2 reporter expression in HEK-293 cells | 360,000 compounds, 0.72% hits | AID 1745845 | Potency, µM (highest dose often 57 µM), for the others: top-dose activity change, negative = inhibition, most hits filed as inhibitors | HEK-293 ATXN2-luciferase reporter, luminescence, 24 h; further: on the % scale 0 is the no-effect control and ±100 the full control effect; nearly all actives have a fitted effect of over 55% in size
#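 ATXN2-luciferase reporter cells (luciferase flanked by upstream and downstream ATXN2 gene portions) were treated 24 h at 37 °C with compounds at up to 57 uM. SteadyGlo luminescence gave expression; GF-AFC fluorescence gave viability.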
# TGFb SMAD3 inh – blocks TGF-b signaling | HepG2 CAGA-GFP TGF-b/SMAD3 reporter, GFP fluorescence, 18 h; TGF-beta stimulated, 500 pg/mL final | AID 588855 | Potency, µM (titrated, usually from 46.1 µM), without a hit: at the highest dose activity, negative = inhibition, most hits filed as inhibitors | 410,000 compounds, 1.2% hits; further: on the % scale 0 is the no-effect control and ±100 the full control effect; nearly all actives have a fitted effect of over 65% in size
#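 Read-out: total well GFP (ex488/em500-530) summed from mean per-cell fluorescence. Cells: HEPG2 CAGA-GFP, 1% FBS DMEM, 18 h at 37 degrees C with 500 pg/mL final TGF-beta. Unstimulated wells served as the full-inhibition control; stimulated DMSO wells = 0%.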
# DT40 TDP1 CPT – growth inhibition of DT40 Tdp1-/-;hTDP1 cells with camptothecin (screen for TDP1 inhibitors) | chicken DT40 Tdp1-/-;hTDP1 cells + 20 nM CPT, ATP luminescence, 48 h | Potency, µM (series often up to 46.2 µM), for inactives: at the highest dose activity change, negative = growth inhibition, actives largely listed as inhibitors | 420,000 compounds, 12% hits | AID 686979; further: on the % scale 0 is the no-effect control and ±100 the full control effect; nearly all actives have a fitted effect of over 55% in size
#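 Chicken DT40 Tdp1-/- cells stably complemented with human TDP1 were seeded at 400 cells/well in medium containing 20 nM camptothecin, exposed to pin-transferred compounds, and grown at 37 °C for at least 48 hr. Viability was read as ATP luminescence.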
# HepG2 tox – kills HepG2 cells in TGF-b inhibitor counter-screen | HepG2 CAGA-GFP viability, ATP luminescence, 18 h | Potency, µM (highest dose often 46.1 µM), inactives show at the highest dose activity change, negative = cytotoxicity, most hits filed as cytotoxic | 410,000 compounds, 0.76% hits | AID 588856
#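 HepG2 CAGA-GFP cells (1000/well, DMEM with 1% FBS) received compound, then TGF-beta at 500 pg/mL final, and were incubated 18 hours at 37 degrees C. Viability was read by CellTiter-Glo luminescence. Media-only wells were set as complete cell-killing and DMSO as no toxicity.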
# Starred values were filed as active, the others as inactive; i = inactive; ? = inconclusive; . = no result given. The call rests on the fitted dose curve; in most records, active means well fitted curve in the direction sought with a large enough effect; inconclusive means small, poorly fitted or top-dose-only effect, or another doubt; inactive means no such curve, though single readings can be large; an effect the other way counts as inactive or inconclusive. Potency means the concentration at half of the fitted maximal effect.
SMILES,S2 tox,DT40 TDP1 no CPT,ATXN2 expr inh,TGFb SMAD3 inh,DT40 TDP1 CPT,HepG2 tox
COc1cccc(CC(=O)Nc2ncc(C)s2)c1,i,15µM*,3%,-45%,8.2µM*,-26%
CC[C@]12c3[nH]c4cc(CCC(=O)N(C)C)ccc4c3CCN1C(=O)[C@@H](CC(=O)NC/C=C(\C)CCC=C(C)C)C[C@@H]2C(=O)N1CCN(C(=O)C2CC2)CC1,?,6.5µM*,-22%,?,8.2µM*,-17%
Cc1ccc(Cl)cc1N1CCN(S(=O)(=O)c2ccc3c(c2)CCCN3C(=O)C2CCC2)CC1,i,?,9%,17%,-4%,9%
COc1ccccc1C(=O)COC(=O)c1ccc(N(C)C)cc1,i,18µM*,68%,1%,?,-3%
CCOC(=O)[C@H]1[C@H]2COc3ccc(C)cc3[C@@H]2N2C(=O)CN(Cc3ccc(Cl)cc3)C(=O)[C@@]12C,i,2%,4%,6%,-26%,-3%
O=C(Cc1ccc([N+](=O)[O-])cc1)N1CCN(c2ccc([N+](=O)[O-])cc2)CC1,i,7.3µM*,.,-10%,18µM*,-7%
Cc1cc(C)c(-n2c(SCCS(=O)(=O)c3ccc(F)cc3)n[nH]c2=O)c(C)c1,?,23µM*,6%,-12%,26µM*,-10%
CC(OC(=O)C1=COCCO1)C(=O)NC(C)c1ccc(Cl)cc1Cl (stereo not given),i,-3%,-12%,-1%,-20%,0%
CN(Cc1ccccc1)Cc1nc2c(c(=O)n(C)c(=O)n2C)n1Cc1ccc(F)cc1,i,?,-9%,-16%,?,-31%
COCCNC(=O)C1(C)CCN(Cc2ccccc2C#N)C1 (stereo not given),i,5%,2%,-13%,-21%,-8%
CC1C(=O)N(Cc2cn(Cc3ccco3)nn2)CCS(=O)(=O)N1Cc1ccc(-c2ccc(Cl)cc2)cc1 (stereo not given),?,13µM*,?,?,18µM*,-43%
COc1ccc(N2CCN(C(CNC(=O)C(=O)NCc3cccnc3)c3cccnc3)CC2)cc1 (stereo not given),i,?,10%,7%,?,-4%
CCOc1ccc(CSC2=NCCN2)cc1Cl,?,15µM*,4%,0%,?,-11%
CC(=O)O[C@]1(C(C)=O)CCC2C3C=C(C)C4=CC(=O)CC[C@]4(C)C3CC[C@@]21C (stereo not given in full),i,16µM*,.,6%,23µM*,0%
CC1(C2CCN(Cc3c[nH]c4ccccc34)CC2)NC(=O)N(CCN2CCOCC2)C1=O (stereo not given),i,-24%,.,.,5%,.
CN(C)c1ccc(/C=C/c2c3ccccc3cc[n+]2[O-])cc1,.,?,.,3%,?,-8%
CCOC(=O)/C(C#N)=C1/C(=O)N(Cc2ccccc2)c2ccccc21,i,5.2µM*,-12%,-18%,7.3µM*,-20%
CCS(=O)(=O)Nc1cccc(-c2nc3cccnc3s2)c1,i,?,.,-13%,-10%,-27%
Cc1ccc(NC(=O)c2nc(S(=O)(=O)Cc3ccccc3)ncc2Cl)cc1,?,0.92µM*,?,?,1.5µM*,22µM*
C[C@@H]1CN([C@H](C)CO)C(=O)c2cccc(NC(=O)Nc3ccc(F)cc3)c2O[C@H]1CN(C)C(=O)Nc1ccc(C(F)(F)F)cc1,.,?,?,?,?,-2%
CC(=O)c1cccc(NC(=O)N2CCCC2C(=O)Nc2ccc3c(c2)OCCO3)c1 (stereo not given),i,-32%,-5%,-3%,1%,-7%
CCN(C[C@H]1N[C@@](CC)(C(=O)OC)[C@H]2C(=O)N(C)C(=O)[C@@H]12)C(=O)c1ccc(C(C)(C)C)cc1,i,?,8%,20%,10%,-34%
Cc1nnc(SCC(=O)Nc2cccc(Br)c2)s1,?,8%,.,46%,11%,67%
COc1ccc(C(=O)Nc2cc(C(=O)c3ccccc3)c(C)oc2=O)cc1,i,10µM*,9%,?,13µM*,-35%
CC(O)CNc1nc2c(c(=O)n(C)c(=O)n2C)n1Cc1cccc(Br)c1 (stereo not given),i,14µM*,1%,-28%,?,-41%
SMILES,S2 tox,DT40 TDP1 no CPT,ATXN2 expr inh,TGFb SMAD3 inh,DT40 TDP1 CPT,HepG2 tox
Nc1ncnc2c1ncn2[C@@H]1O[C@H](CO)[C@@H](O)[C@H]1O,i,-28%,11%,-4%,-11%,33%
Cn1c(=O)c2[nH]c(CSCc3ccccc3)nc2n(C)c1=O,?,?,-24%,-2%,?,-13%
COc1ccc(CCN2CCCn3c2nc2c3c(=O)[nH]c(=O)n2C)cc1OC,i,7.3µM*,-24%,19%,26µM*,7%
C[C@@H]1COC(=O)[C@@H](NC(=O)OCC2c3ccccc3-c3ccccc32)C/C=C\C[C@@H](CC(=O)N(CCO)Cc2ccccc2)C(=O)N1,?,2.6µM*,-19%,-26%,1.5µM*,-12%
Cn1c(=O)c([N+](=O)[O-])c(-n2cnc3ccccc32)c2ccccc21,?,21µM*,?,13µM*,?,-45%
CCN(C(=O)Cn1cnc2c1c(=O)n(C)c(=O)n2C)C1CCS(=O)(=O)C1 (stereo not given),i,-1%,4%,10%,0%,17%
CC1(C)CC(NC(=O)c2cccc(S(=O)(=O)N(Cc3ccccc3)c3ccccc3)c2)CC(C)(C)N1,?,?,?,?,?,14µM*
CCOc1cc(/C=C2/SC(=Nc3ccccc3)N(Cc3cccnc3)C2=O)ccc1OCC#N,?,23µM*,-28%,20%,16µM*,-2%
Cc1oc2ncnc(N3CCCCC3)c2c1C(=O)Nc1cccc(Cl)c1C,.,15µM*,.,-19%,16µM*,-29%
COC(=O)c1ccc2nc(C3CCCCC3)c3c(c2c1)CCC3,i,?,5%,?,-19%,-18%
CCOc1ccc(-c2nnc(-c3ccccc3)n2-c2ccccc2)cc1,i,10µM*,29%,-14%,?,1%
C[C@@H](C(=O)O)[C@@H]1C[C@@]1(C)[C@@H](NC(=O)OCc1ccccc1)c1ccccc1,i,-20%,4%,-3%,-10%,-1%
Cc1sc2nc(CN(C(=O)NC3CCCCC3)C3CCCCC3)[nH]c(=O)c2c1C,i,21µM*,-4%,12%,18µM*,-6%
